These results are taken from PubChem BioAssay (NCI).

Common to all, as to test: NCI-60 one-dose screen, 48 h (100 = growth as untreated, 0 = no growth, -100 = all killed)
Common to all, as to settings: 10 µM unless noted

Assay [1] has as its system SK-MEL-2 melanoma.
Assay [2] relates to EKVX NSCLC.
For assay [3], the system named is SN12C renal.
Assay [4] relates to UO-31 renal.
In assay [5] the test system is TK-10 renal.
In assay [6] the test system is ACHN renal.
Assay [7] has as its system CAKI-1 renal.
Assay [8] relates to A498 renal.
For assay [9], the system named is CCRF-CEM leukemia.
The test system of assay [10] is MOLT-4 leukemia.

Molecules are shown by their SMILES. This is part of a sample that, as a whole, favours compounds with a hit. Of some 83,000 tested, about 20% had one in any assay.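 Each cell line was grown in a 96-well plate and treated with one concentration of compound for 48 hours. Values below 10 were considered active.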 Unmarked numbers belong to inactive results. The source made the active and inactive calls.

On to `CN(C)c1nc(NCCNS(=O)(=O)c2ccc(C3=Nc4c(N)nc(N)nc4NC(c4ccc(C(F)(F)F)cc4)C3)cc2)nc(Nc2ccc(F)cc2)n1` (stereo not given), for which the growth was -82% (active) in assay [1]; 26.2% in assay [2]; 30.8% in assay [3]; 84.7% in assay [4]; 59.4% in [5]; 58.5% in assay [6]. The growth was 63.1% in assay [7], 41.6% in assay [8], 8.86% (active) in [9] and 9.04% (active) in assay [10].
`O=c1oc2ccc(Br)cc2cc1C1=CSc2nc3sc4c(c3c(=O)n2N=C1)CCCC4`: the growth in assay [1] was 98.6%; in assay [2], 97%; in [3] it was 103%; in [4], 69.8%; in [5] it was 175%; in [6] it was 99.4%. Further, the growth was 96.2% in assay [7], 177% in assay [8], 84.4% in assay [9] and 93.2% in [10].
Regarding `COc1ccc(/C=C/c2nc3ccccc3n3c(-c4ccc(Cl)cc4)nnc23)cc1`, the growth in assay [1] was 99.8%; in [2], 88.7%; in assay [3], 91.7%; in assay [4], 66.4%; in assay [5], 106%; in [6], 93.5%. Besides, the growth in [7] is 72.2%; in assay [8] it was 85.3%; in assay [9], 78.1%; in [10], 72.6%.
Regarding `COc1ccc(-c2nc3cc(C)ccc3n2CC(=O)N=Nc2c(O)[nH]c3ccccc23)cc1`, the growth in assay [1] is 58%; in assay [2], 46%; in assay [3], -91.7% (active); in assay [4], 53.7%; in [5], 73.6%; in assay [6] it was -12.5% (active). Besides, the growth in assay [7] is 53.3%; in [8] it was 102%; in assay [9], 79.1%; in assay [10], 13.2%.
On to `O=C1Nc2cc(Cl)ccc2/C1=C/c1cccc(OCc2ccccn2)c1`, for which the growth in [1] is 41%; in assay [2] it was 15%; in [3], -15% (active); in assay [4], 29.7%; in [5] it was 35.5%; in assay [6] it was 16.9%. Further, the growth is 16.8% in assay [7], 123% in assay [8], 2.33% (active) in assay [9] and 4.01% (active) in [10].
Consider `COc1ccc(/C=C/c2n(Cc3ccc4ccccc4c3)c3ccccc3[n+]2Cc2ccc3ccccc3c2)cc1`, for which the growth in [1] is -93.7% (active); in assay [2], -82.7% (active); in [3] it was -88.8% (active); in assay [4] it was -93% (active); in [5], -93.7% (active); in assay [6], -100% (active). For the same molecule, the growth in assay [7] was -100% (active); in assay [8], -79.8% (active); in [9], -24.2% (active); in assay [10] it was -2.71% (active).
As for `CC(=O)c1cccc(NC(=O)CCC(=O)NS(=O)(=O)c2ccc(C)cc2)c1`, the growth in [1] was 115%; in [2] it was 99.5%; in assay [3], 111%; in [4], 92.5%; in [5], 103%; in [6], 105%. For the same molecule, the growth in assay [7] is 101%; in [8], 137%; in assay [9], 99%; in assay [10], 107%.
For the molecule `C=C1CCC2C3(C)COC(c4ccccc4)OC3CCC2(C)C1CC(Sc1ccccc1)C1=CCOC1=O` (stereo not given), the growth is 59.4% in assay [1]; 69.3% in [2]; 25.7% in [3]; 45.5% in [4]; 106% in [5]; 65.1% in [6]. In addition, the growth in assay [7] was 78.4%; in assay [8] it was 140%; in assay [9], -1.92% (active); in assay [10], -14.3% (active).
Regarding `COc1ccc(C2=NN(c3ccccc3)C(c3ccc(OC)c(OCc4ccccc4)c3)C2)cc1OC` (stereo not given), the growth in [1] is 94.1%; in assay [2], 92.4%; in [3], 104%; in [4], 91.7%; in assay [5], 125%; in assay [6], 110%. The growth in assay [7] is 76.7%; in assay [8], 101%; in assay [9], 106%; in [10], 97%.
As to `COc1ccc2nc(Nc3cccc(NC(=O)c4ccc(CN5CCCN(C)CC5)c(C(F)(F)F)c4)c3)ccc2c1`, the growth is -74.5% (active) in assay [1]; -98.5% (active) in assay [2]; -65.9% (active) in assay [3]; -66.9% (active) in [4]; -81.1% (active) in [5]; -91.5% (active) in assay [6]. The growth was -65.2% (active) in assay [7], -53.3% (active) in [8], -43.6% (active) in assay [9] and -4.91% (active) in assay [10].
Regarding `COc1ccc(C(=O)/C=C/c2ccc(OC)c(OCc3ccccc3)c2)cc1OC`, the growth in assay [1] is 55.8%; in assay [2], 25.2%; in assay [3], 7.92% (active); in [4], 19.3%; in assay [5], 20.5%; in assay [6], 21.8%. Further, the growth is 39.4% in [7], 108% in [8], 12.9% in assay [9] and 8.07% (active) in [10].
As to `CC(=O)c1cc(C(=O)c2ccccc2)n2c1ccc1ccccc12`, the growth is 117% in assay [1]; 98.5% in assay [2]; 90.6% in assay [3]; 55.5% in assay [4]; 142% in [5]; 91.7% in [6]. Moreover, the growth was 79.6% in assay [7], 129% in assay [8], 108% in assay [9] and 87.6% in assay [10].
With `COC(=O)C[C@](O)(CCCC(C)(C)O)C(=O)O[C@H]1C(OC)=C[C@@]23CCCN2CCc2cc4c(cc2[C@@H]13)OCO4`, the growth was -40% (active) in assay [1]; -4.85% (active) in [2]; -11.3% (active) in [3]; 30.6% in [4]; -12.6% (active) in assay [5]; 2.95% (active) in [6]. Besides, the growth was 3.41% (active) in assay [7], -18.6% (active) in assay [8], -5.84% (active) in assay [9] and -6.36% (active) in assay [10].
